Here are results for 23 compounds from PubChem BioAssay.

Activity calls are given as the source filed them. How the calls were made is not given here.

In general, inhibition refers to the change of the read-out against control, counted positive when it falls.

In this assay the target is Pantothenate synthetase (Mycobacterium tuberculosis (strain ATCC 25618 / H37Rv)) (UniProt P9WIL5). Put plainly: Recombinant Mtb pantothenate synthetase (PanC) inhibitors, coupled enzyme, confirmatory (AID 375).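 Further: 0% = full reaction with vehicle and 100% = no enzyme background.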 As to conditions: coupled enzyme assay; at 10 µM, stronger effect = higher value.
Pantothenate synthetase (Mycobacterium tuberculosis (strain ATCC 25618 / H37Rv)), sequence (P9WIL5 whole entry, looked up): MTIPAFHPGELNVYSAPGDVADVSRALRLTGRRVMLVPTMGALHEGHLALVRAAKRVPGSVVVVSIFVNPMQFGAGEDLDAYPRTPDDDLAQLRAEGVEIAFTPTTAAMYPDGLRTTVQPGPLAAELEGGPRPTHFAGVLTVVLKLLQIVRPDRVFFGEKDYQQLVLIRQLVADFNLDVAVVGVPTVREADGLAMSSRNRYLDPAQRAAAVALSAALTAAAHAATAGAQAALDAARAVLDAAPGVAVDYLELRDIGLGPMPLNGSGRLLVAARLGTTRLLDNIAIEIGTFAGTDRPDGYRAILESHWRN
For the compound `O=C(Nc1nnc(SCC(=O)N2CCCCC2)s1)C1CCCCC1`, the inhibition is 5% (inactive).
Consider `Cc1ccc(N(C(C)C(=O)Nc2ccc(S(=O)(=O)N3CCOCC3)cc2)S(C)(=O)=O)cc1` (stereo not drawn), for which the inhibition was 0% (inactive).
The figure for `CN1CC=C2C(C#N)=C(N)C(C#N)(C#N)C(Cc3ccccc3)C2C1` (stereo not drawn) is 0% (inactive).
The figure for `CC(=O)c1ccc(OCC(O)CN2CC(C)OC(C)C2)cc1` (stereo not drawn) is 0% (inactive).
Regarding `Cc1nc2sc(C(c3cccc(F)c3)N3CCC(C)CC3)c(O)n2n1` (stereo not drawn), the inhibition is 0% (inactive).
With `Cc1oc(-c2ccccc2F)nc1CS(=O)(=O)CC(=O)N1CCN(Cc2ccccc2)CC1` the figure was 0% (inactive); with `OC1C[N+]2(CCCCC2)C1`, 0% (inactive).
`c1ccc(-n2cnc3cc(NCc4ccccn4)ccc32)cc1`: the inhibition was 0% (inactive).
With `COc1ccc(C(C(=O)NC2CCCCC2)N2CCC3(CC2)OCCO3)cc1` (stereo not drawn) the figure was 0% (inactive); with `CCc1nc(C)c(-c2ccccc2)c(=O)[nH]1`, 6% (inactive); with `CCCCCSc1nc2c(cnn2-c2ccccc2)c(=O)[nH]1`, 11% (inactive).
With `CCCn1cc(SCC(N)=O)c2ccccc21` the figure was 0% (inactive); with `COC(=O)c1ccc(NC(=O)CN2CCCC2)cc1`, 0% (inactive); with `Cc1c(CNCc2cccs2)c(C(=O)O)c(C)n1Cc1ccccc1`, 0% (inactive).
For the compound `CCOC(=O)c1sc2nc(NC(=O)C3CCCCC3)sc2c1C`, the inhibition was 2% (inactive).
With `O=C(CNS(=O)(=O)c1ccc(Br)s1)N1CCCC1` the figure was 0% (inactive); with `C=CCc1cccc2cc(C(=O)NCc3cccnc3)c(=O)oc12`, 1% (inactive).
Turning to `Cc1cccc(NS(=O)(=O)c2cc(C(=O)OCC(=O)Nc3cc(C)on3)ccc2C)c1`, the inhibition was 0% (inactive).
In the case of `COC(=O)Nc1nc2ccc(Sc3ccccc3)cc2[nH]1`, the inhibition is 8% (inactive).
With `COc1ccc(C(=O)N2CCCc3ccccc32)cc1` the figure was 0% (inactive); with `CCn1nc(C)c(NC(=O)c2cc(Br)ccc2Cl)c1C`, 15% (inactive).
With `CCOc1ccc2cc(C#N)c(SCC(=O)N3CCC(C)CC3)nc2c1`, the inhibition was 10% (inactive).
With `Cc1cnc(NC(=O)CSc2nnc(COc3c(C)cccc3C)o2)s1` the figure was 8% (inactive).
